The source of these data is PubChem BioAssay (NCATS).

Records with an inconclusive call do not appear. Active and inactive are the calls of the source. The call rests on the fitted dose curve; in most records, active means well fitted cell-killing curve with a large enough effect; inconclusive means small, poorly fitted or top-dose-only effect, or effect the other way; inactive means no such curve, though single readings can be large or run the other way.

Assay [1] is described as follows: Viability qHTS for spleen associated tyrosine kinase inhibitor (SYKi) naive MV4-11 cells (AID 1963823). Further: nearly all actives have a fitted effect of over 40% in size. The note with it: MV4-11 AML viability, CellTiter-Glo luminescence, 72 h; series mostly up to 45 µM. In short, it runs like this:
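SYKi-naive MV4-11 AML cells, 500 per well, were exposed to library compounds for 72 hr at 37 C, 5% CO2. Viability was then read by CellTiter-Glo luminescence after 10 min at room temperature.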
Background: Quantitative high-throughput screening tests each substance at several concentrations.

Assay [2] can be described thus: Viability qHTS for spleen associated tyrosine kinase inhibitor (SYKi) drug resistant MV4-11 cells (AID 1963824). Further: nearly all actives have a fitted effect of over 35% in size. As to conditions: SYKi-resistant MV4-11 viability, CellTiter-Glo, 72 h; series mostly up to 45 µM. In short, it runs like this: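 SYK-inhibitor-resistant MV4-11 AML cells were seeded at 500 per well onto compound and cultured 72 hours (37 °C, 5% CO2). CellTiter-Glo was then added, and after 10 min at room temperature, luminescence gave viability.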
Potency means the concentration at half of the fitted maximal effect.

In the case of `C=C1C[C@]23C[C@H]1CC[C@H]2C1=C[C@H]2OC(=O)[C@@](C)([C@H]1[C@@H]3C(=O)O)[C@H]2O`, the Potency result in assay [1] and in assay [2] was “inactive” in each case.

For the compound `Cc1sc2c(c1C)C(c1ccc(Cl)cc1)=N[C@H](CC(=O)NCCCCNC(=O)COc1cccc3c1C(=O)N([C@H]1CCC(=O)NC1=O)C3=O)c1nnc(C)n1-2`, the Potency in assay [1] and in assay [2] was 46.1 nM (active) throughout.

With `COc1ccc(-c2ccc3c(N4CCOCC4)nc(N4CC(C)OC(C)C4)nc3n2)cc1CO` (centres undefined), the Potency is 291 nM (active) in assay [1] and 1030 nM (active) in assay [2].

For the compound `COC(=O)C1=COC(O[C@@H]2O[C@H](CO)[C@@H](O)[C@H](O)[C@H]2O)C2C(C)C(=O)CC12` (some centres undefined), the Potency entry in assay [1] and in assay [2] was “inactive” in each case.

As for `CSCC1OC(n2cnc3c(=O)[nH]cnc32)C(O)C1O` (centres undefined), the Potency entry in assay [1] and in assay [2] was “inactive” each time.

For the compound `C[C@@H]1CC2OC(=O)C3=C2C(CCC3O)[C@@]12C[C@@H](c1ccoc1)OC2=O` (some centres undefined), the Potency entry in assay [1] and in assay [2] was “inactive” throughout.

Take `C=C1C(=O)OC[C@H]2C(C(=O)O)=CC3CC(C)(C)C[C@@]132` (some centres undefined): in assay [1], the Potency entry is “inactive”. In assay [2], the Potency is 14600 nM (active).

Consider `CCC(C)/C=C(C)/C=C/C1=CC2=C(Cl)C(=O)C(C)(OC(C)=O)C(=O)C2=CN1CCCCC(N)C(=O)O` (centres undefined), for which the Potency result in assay [1] and in assay [2] was “inactive” each time.

For `COc1ccc(-c2cnc3ccc(NCc4ccc(S(N)(=O)=O)cc4)nn23)cc1OC`, the Potency is 920 nM (active) in assay [1] and 1640 nM (active) in assay [2].

In the case of `COC(=O)[C@H](O)[C@H]1C(C)(C)[C@H](OC(=O)C(C)C)[C@@]2(O)C(=O)[C@]1(C)C1CC[C@]3(C)C(CC(=O)O[C@H]3c3ccoc3)[C@]13O[C@@H]32` (some centres undefined), the Potency result in assay [1] and in assay [2] was “inactive” throughout.

`O=C(NCc1cccc(O)c1)c1cc2cc(F)ccc2[nH]1`: the Potency in assay [1] was 16400 nM (active); in assay [2], 13000 nM (active).

For `CCN1CCN(c2ccc(Nc3ccc(-c4ccc(C(N)=O)cc4)n4ncnc34)cc2)CC1`, the results for the Potency in assay [1] and in assay [2] were 517 nM (active) and 651 nM (active), respectively.
